Among the data in PubChem BioAssay (NCI) are growth values, retold here.

Compounds without any hit were thinned out: in the full panel of roughly 83,000, 20% have a hit.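 Single-dose data. Exposure time 48 hours. Values below 10 considered active.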 Unmarked numbers belong to inactive results. The source made the active and inactive calls.

What all share (experiment): NCI-60 one-dose screen, 48 h (100 = growth as untreated, 0 = no growth, -100 = all killed)
Settings in all cases: 10 µM unless noted

The subject of test [1] is BT-549 breast.
In test [2] the test system is MDA-MB-435 melanoma.
In test [3] the test system is SW-620 colon.
Test [4] concerns MCF7 breast.
In test [5] the test system is HCT-116 colon.
The test system of test [6] is HCC-2998 colon.
The subject of test [7] is KM12 colon.

With `O=C(NCCNCCO)c1cc([N+](=O)[O-])cc([N+](=O)[O-])c1O`, the growth is 121% in test [1]; 104% in test [2]; 103% in test [3]; 102% in test [4]; 103% in test [5]; 101% in test [6]. Also, the growth in test [7] was 108%.
As for `O=C(Nc1cccc2[nH]c(C(F)(F)F)nc12)c1ccc(F)cc1`, the growth in test [1] was 87.5%; in test [2] it was 87.2%; in test [3], 91.5%; in test [4], 83.8%; in test [5] it was 84.4%; in test [6] it was 115%. Besides, the growth in test [7] was 73.1%.
As to `CCC(C)C1NC(=O)C(CC(C)C)NC(=O)C(C)NC(=O)C(C(C)C)NC(=O)C(CCCCN)NC(=O)C(CC(C)C)NC(=O)C(C(C)C)NC(=O)[C@H](C)NC(=O)C(C(C)CC)NC(=O)C(CCCN=C(N)N)NC(=O)C(CCCCN)NC(=O)C(CCCN=C(N)N)NC(=O)C(CCCCN)NC(=O)C([C@H](C)CC)NC(=O)C(CCCCN)NC1=O` (some centres undefined), the growth was 14.4% in test [1]; 11.2% in test [2]; 19.6% in test [3]; 20.5% in test [4]; 3.67% (active) in test [5]; 16.7% in test [6]. Also, in test [7], the growth is -6.4% (active).
Turning to `c1cc[c]([Bi]([c]2ccccc2)[c]2ccccc2)cc1`, the growth in test [1] was 96.8%; in test [2], 90.4%; in test [3] it was 92.9%; in test [4], 97.5%; in test [5] it was 104%; in test [6], 96.5%. Moreover, in test [7], the growth was 97.1%.
`COC(=O)c1ccc2[nH]c(O)c(C(=Nc3ccc(N(C)C(=O)CN4CCN(C)CC4)cc3)c3ccc([N+](=O)[O-])cc3)c2c1`: the growth in test [1] is 49.1%; in test [2], 49.9%; in test [3], 54.7%; in test [4], 30.6%; in test [5], 20.4%; in test [6], 66.7%. In test [7], the growth is 16.2%.
Take `COc1cc2c(c(OC)c1OC)C(=O)CC(c1cccc(C(=O)Nc3cccc(Br)c3)c1)O2` (centres undefined): the growth was 63% in test [1]; 69.3% in test [2]; 95.4% in test [3]; 68.3% in test [4]; 58.1% in test [5]; 112% in test [6]. Besides, the growth in test [7] is 71.2%.
On to `CN1CCN(Cc2ccc(NC(=O)c3ccc(C#Cc4c(N)ncc5ccc(F)cc45)cc3)cc2C(F)(F)F)CC1`, for which the growth in test [1] was 27.7%; in test [2], -92% (active); in test [3], -52.5% (active); in test [4], -77.3% (active); in test [5] it was -95.4% (active); in test [6], -82.9% (active). In test [7], the growth is -75.5% (active).
For the compound `Cc1nc2c(nnn2-c2ccccc2)c2nc(-c3ccccc3)oc(=O)c12`, the growth is 105% in test [1]; 111% in test [2]; 109% in test [3]; 92.3% in test [4]; 101% in test [5]; 116% in test [6]. The growth in test [7] was 118%.
As to `C#CCCCCCCC[C@@H]1OC(=O)[C@H]([C@@H](C)CC)NC(=O)[C@H]([C@@H](C)CC)NC(=O)CC(=O)[C@@H]1C`, the growth was 108% in test [1]; 105% in test [2]; 98.2% in test [3]; 95.4% in test [4]; 93.4% in test [5]; 106% in test [6]. The growth in test [7] was 100%.
With `Cc1cc2cn3c4ccc(O)cc4nc(N)c3c2cc1C`, the growth in test [2] is -31.2% (active); in test [3], 11%; in test [4], -46.8% (active); in test [5] it was -100% (active); in test [7], 6.3% (active).
As to `CC(C)OC(=O)[C@H](C)N[P@@](=O)(OC[C@@]1(C)O[C@@H](n2cc(F)c(N)nc2=O)C[C@@H]1O[P@](=O)(N[C@@H](C)C(=O)OC(C)C)Oc1ccccc1)Oc1ccccc1`, the growth in test [1] is 75.9%; in test [3] it was 61.1%; in test [4], 50.3%; in test [5], 88.2%; in test [6] it was 46.7%; in test [7], 76%.
In the case of `C/C=C(/C)C(=O)OC1C=C(CO)C(=O)C(OC(=O)C(C)(O)C(C)Cl)C1C(C)C` (centres undefined), the growth was -9.98% (active) in test [1]; -23.2% (active) in test [2]; -45.7% (active) in test [3]; 8.43% (active) in test [4]; -56.5% (active) in test [5]; -76.3% (active) in test [6]. For the same compound, the growth in test [7] was -45.1% (active).
In the case of `Cc1cc2cn3c4ccc(O)cc4[nH]c(=O)c3c2cc1C`, the growth in test [2] was 0.693% (active); in test [3] it was -100% (active); in test [4] it was -57.2% (active); in test [5] it was -100% (active); in test [6], 24.1%; in test [7], -36.9% (active).
As for `O=C(Nc1cccc(Cn2c(=O)[nH]c3ccc(Oc4ncccn4)cc3c2=O)c1)c1cc(Cl)cc(Cl)c1`, the growth in test [1] was -3.71% (active); in test [2], 67.3%; in test [3] it was 89.5%; in test [4] it was 64%; in test [5], 59.9%; in test [6], 85.6%. In test [7], the growth is 40.6%.
Consider `CCC(C)C1NC(=O)C(CCCCN)NC(=O)C(CCCCN)NC(=O)C(CC(C)C)NC(=O)C(CCCCN)NC(=O)C(C(C)CC)NC(=O)C(C(C)C)NC(=O)C(C(C)CC)NC(=O)C(CCCCN)NC(=O)C(CCCCN)NC(=O)C(C)NC(=O)C(CCCCN)NC(=O)C(CC(C)C)NC1=O` (centres undefined), for which the growth in test [1] is 35.5%; in test [2], 26.5%; in test [3], 39.1%; in test [4] it was 22.5%; in test [5] it was 10.7%; in test [6] it was 23.2%. Besides, the growth in test [7] is 6.18% (active).
With `Cc1ccc(C(=O)Nc2ccc(CN3CCN(C)CC3)c(C(F)(F)F)c2)cc1C#Cc1cnc(N)c2ccc(F)cc12`, the growth in test [1] is -95.9% (active); in test [2], -93.2% (active); in test [3] it was -83.6% (active); in test [4], -79.7% (active); in test [5], -96.5% (active); in test [6], -78.5% (active). For the same compound, the growth in test [7] is -76.9% (active).
Consider `Cc1c([C@H](C(Cl)Cl)[C@H](O)[C@H]2C[C@H](C)C(=O)O2)ccc2c1C(=O)[C@H]1[C@H]2C[C@@H](Br)[C@@]23O[C@@H](CO[C@H]2O)CC13C` (some centres undefined), for which the growth was 37.6% in test [1]; -40% (active) in test [2]; 14.6% in test [3]; 15.1% in test [5]; 8.99% (active) in test [6]; 2.99% (active) in test [7].
